High-throughput results deposited in PubChem by Broad Institute.
Ecoli rRNA inh: reduced GFP signal of wild-type E. coli, primary screen, bacterial rRNA inhibitor project, GFP/RFP fluorescence, OD600, single point; 1.6% of 350,000 active; E. coli WT GFP vs humanized-ribosome RFP mutants, 24 h; stronger effect = lower value; DMSO median 0, no signal -100; AID 720706, 2013; GFP signal change (wild-type ribosome), % (concentration not given with the values);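 active = significant combined selectivity score with lowered wild-type GFP, culture density cut under 30%, mutant RFP and density less affected; inactive = any of these conditions unmet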
AF4-AF9 inh: inhibitors of AF4 peptide binding to AF9, primary screen, biochemical, AlphaScreen, biotin-AF4 peptide, FLAG-AF9, single point; 0.47% of 350,000 active; Protein AF-9 (Homo sapiens), P42568; inhibition, % at 10 µM; AID 651704, 2012;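 active = every replicate reaching a set inhibition limit, whatever the replicate mean, cut at about 25% in these data; inconclusive = mean inhibition reaches that limit but some replicates miss it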;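 note: 0% = plate neutral control median and 100% = total signal loss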
Target sequence (P42568 whole entry, looked up): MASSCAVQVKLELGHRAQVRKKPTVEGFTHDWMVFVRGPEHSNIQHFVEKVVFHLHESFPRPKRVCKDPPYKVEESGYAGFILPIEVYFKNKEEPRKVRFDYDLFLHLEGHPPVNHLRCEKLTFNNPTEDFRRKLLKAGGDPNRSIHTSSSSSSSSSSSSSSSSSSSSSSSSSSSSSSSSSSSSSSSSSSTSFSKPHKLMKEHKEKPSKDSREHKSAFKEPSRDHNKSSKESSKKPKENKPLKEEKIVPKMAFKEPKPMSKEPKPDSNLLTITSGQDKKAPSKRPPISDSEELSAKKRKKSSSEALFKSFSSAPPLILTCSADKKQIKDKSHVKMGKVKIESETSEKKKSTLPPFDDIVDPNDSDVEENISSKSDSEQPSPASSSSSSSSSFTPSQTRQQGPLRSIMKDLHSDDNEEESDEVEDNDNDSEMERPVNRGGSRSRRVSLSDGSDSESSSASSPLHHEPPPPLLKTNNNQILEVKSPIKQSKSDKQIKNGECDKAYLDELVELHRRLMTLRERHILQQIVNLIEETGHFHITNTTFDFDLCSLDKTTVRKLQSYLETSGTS
Wnt act: Wnt/beta-catenin pathway activators, primary screen, cell-based, plate reader, single point | Wnt/beta-catenin reporter cell assay, activator | activation, % at 9.35 µM | 1.2% of 300,000 active; in the data active = activation above about 30%, passing the limit was not always enough; inconclusive = no clear call, values can overlap the other calls;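 note: 0% = neutral control wells and 100% = positive control wells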
MITF act: activators of MITF-driven TRPM1 promoter reporter, primary screen, cell-based, SK-MEL-5, luciferase, single point | 0.75% of 300,000 active | activation, % at 12.5 µM | SK-MEL-5 TRPM1-promoter luciferase, 24 h; % of positive control, neutral wells = 0;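 active = mean activation of at least 80% with every replicate also reaching 80%; inconclusive = mean reaches 80% but some replicate falls short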;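 note: 0% = neutral control wells and 100% = parthenolide positive control wells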
esBAF inh: Bmi1 luciferase reporter increase in mESCs, primary screen, esBAF inhibitor project, mouse ES cells, Bmi1 luciferase knock-in, single point; 2% of 350,000 active; reporter increase, % at 12.5 µM; 24 h; 100% = twice the neutral-well signal; in the data active = activation above about 40%; inconclusive = no clear call, values can overlap the other calls;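 note: 0% = median of the plate's neutral control wells and 100% = double that signal; a rise in the Bmi1 reporter signal indicates esBAF inhibition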
AID977621: growth inhibition of wild-type GFP E. coli, dose response, H69 mutant RFP, cherry-pick; shares compounds with Ecoli rRNA inh; E. coli wild-type GFP strain growth, fluorescence, 24 h; activity change, negative = inhibition at 50 µM; 1,900 tested, under 10 active; AID 977621, 2014;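 active = Wild-type ribosome reporter drop at least double the humanized mutant ribosome reporter drop, growth loss under a set limit; inconclusive = no clear call, values can overlap the other calls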;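 note: wild-type GFP and H69 mutant RFP strains grown together 50/50 in each well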
AID977628: E. coli growth inhibition, wild-type GFP versus h24 humanized RFP strain, dose response, h24 mutant RFP vs wild-type GFP, cherry-pick | shares compounds with Ecoli rRNA inh | E. coli WT GFP strain growth, fluorescence, 24 h | activity change, negative = inhibition at 50 µM | 1,900 tested, under 10 active | AID 977628, 2014;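 active = compound lowering the normal-ribosome reporter at least twice as much as the humanized-ribosome reporter, growth loss under a set limit; inconclusive = no clear call, values can overlap the other calls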;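 note: wild-type GFP and h24 humanized RFP strains co-cultured 1 to 1 per well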
An asterisk follows results filed as active; ? = inconclusive; . = no result shown. A selection: hits, their analogues and other compounds. The true share with any hit is near 3.7%.

SMILES	Ecoli rRNA inh	AF4-AF9 inh	Wnt act	MITF act	esBAF inh	AID977621	AID977628
CC(C)C(=O)N1CCC1(C)C(=O)NCc1cc(Cl)ccc1F (stereo not given)	4.2	-2.3	-0.7	.	-1.5	.	.
CC(C)[C@H](NC(=O)c1ccc([N+](=O)[O-])cc1Cl)C(=O)N1CCN(C/C=C/c2ccccc2)CC1	-20.6*	6.0	-1.0	-3.8	.	.	?
CCCCNC(=O)C1(C)CCCCN1C(=O)c1sccc1C (stereo not given)	12.2	-1.6	-2.6	.	-2.2	.	.
COc1ccccc1N(C)S(=O)(=O)c1ccc(Cl)c(C(=O)NC2=NCCS2)c1	-29.8*	-0.4	-0.8	5.2	2.7	-15	?
COc1ccc(S(=O)(=O)Nc2ccc3c(c2)C(=O)N([C@H](C)CO)C[C@H](C)[C@@H](CN(C)C(=O)Nc2c(C)noc2C)OCCCC[C@@H](C)O3)cc1	0.9	-1.5	.	.	0.5	.	.
Cc1ccc(-n2nnnc2SCC(=O)NC2CCCc3ccccc32)cc1 (stereo not given)	-30.0*	-0.4	6.2	4.5	11.7	2.92	.
Cc1nn(-c2ccccc2)c(C)c1/C=N/O	.	.	.	2.3	11.5	.	.
COc1ccccc1NC(=O)COC(=O)Cc1c[nH]c2ccccc12	-17.2*	4.7	0.0	-10.9	.	4.39	-4.53
Cc1cc(SCC(=O)OCC(=O)NCC2CCCO2)c(C)cc1Br (stereo not given)	-25.1*	-1.4	-1.5	11.1	.	-17.1	.
O=S(=O)(NOCc1ccc(Cl)cc1)c1ccc(Cl)cc1	-39.1*	0.2	-2.2	-4.2	-0.4	6.8	-2.72
CC(=O)c1cccc(NC(=O)COC(=O)CCNS(=O)(=O)c2ccccc2)c1	2.4	0.1	-1.9	-16.3	1.9	.	.
CN1C(=O)c2cc(NC(=O)c3cccc(F)c3)ccc2OC[C@H]2O[C@H](CC(=O)NCC3CC3)CC[C@@H]21	3.2	1.1	.	.	.	.	.
COCC#Cc1ccc2c(c1)O[C@@H](CN(C)C(=O)CC1CC1)[C@H](C)CN([C@H](C)CO)S2(=O)=O	-2.5	-1.7	.	.	-2.8	.	.
NS(=O)(=O)c1ccc(NC(=O)CCC(=O)O)cc1	-11.0*	-3.5	-3.5	.	-1.4	-6.26	?
CC(C)N(C)C1=CC(=O)C(N(C)C(C)C)=CC1=O	.	-3.0	3.9	-19.2	.	.	.
CCOc1ccnc2c1c(=O)n(Cc1cc(OC)cc(OC)c1)c(=O)n2C	12.2	-4.9	-2.0	-8.3	-6.4	.	.
O=C(c1ccc(N2CCCC2)c([N+](=O)[O-])c1)N1CCc2ccccc2C1	-22.8	11.0	1.2	20.5	.	.	.
O=C(Nc1cccc(Cl)c1)N1C[C@@H]2[C@H](c3ccccc31)[C@@H](CO)N2CC1CCCCC1	-55.9*	.	.	.	1.0	?	.
Cn1c(N)c(C(=O)COC(=O)CSc2ccc3ccccc3c2)c(=O)n(C)c1=O	-20.2	-4.6	.	-16.3	.	.	.
CSc1nc2ccc(NC(=O)c3c(-c4ccccc4)noc3C)cc2s1	-21.4*	?	0.9	8.9	.	-20.8	.
CCc1cc(CN2CCOCC2)c(NC(=O)c2ccccc2)s1	-17.4*	2.0	2.1	-2.2	7.5	-0.08	-4.82
CC(=O)N1[C@H](CO)[C@H](c2ccccc2)[C@@H]1CN(C(=O)c1cccc(F)c1)C(C)C	-0.6	-1.1	.	.	1.2	.	.
O=C1c2ccccc2NC(c2cccc(F)c2)N1Cc1ccco1 (stereo not given)	-33.0*	7.9	-2.6	7.5	-6.1	-4.18	-3.12
O=C(c1cccc2ccccc12)C1CCCN(C(=O)CCc2cnccn2)C1 (stereo not given)	-21.1*	1.5	4.2	0.1	4.7	-11.2	-12
CC(C)n1nnnc1C1c2ccccc2C(=O)N1CCOc1ccccc1 (stereo not given)	-18.2*	-1.5	-2.4	.	.	-7.51	-16
SMILES	Ecoli rRNA inh	AF4-AF9 inh	Wnt act	MITF act	esBAF inh	AID977621	AID977628
CCOc1ccccc1N1CC(C(=O)Nc2cccc(S(=O)(=O)N3CCCCC3)c2)CC1=O (stereo not given)	-20.5*	3.4	-2.6	-14.8	-0.5	-20.7	?
COC(=O)c1sccc1NC(=O)CNC(=O)c1ccccc1	-22.8*	-16.3	7.7	6.9	.	-15.5	-13.7
Cc1cccc(OCCCC(=O)Nc2ccc(N(C)C)cc2)c1	-1.6	4.0	27.5	-3.8	.	.	.
C/C(=N\NC(=O)c1ccc(O)cc1)c1ccc(N2CCOCC2)cc1	2.6	-1.0	-6.1	3.0	.	.	.
CC(C)Sc1nnc(NC(=O)C2CC2)s1	2.2	3.4	3.1	27.2	13.6	.	.
Cc1cc(Br)cn2c(Cc3cccc(Cl)c3)c(-c3ccco3)nc12	-21.4*	6.2	-1.7	.	.	4.22	-3.11
NS(=O)(=O)c1ccc(NC(=S)N2CCC(O)CC2)cc1	18.1	-2.7	-0.2	-11.8	.	.	.
c1ccc2[nH]c(CN3CCCCCC3)nc2c1	8.2	0.0	-0.5	4.3	13.9	.	.
CCN(CC)C(=O)[C@H]1CC(CC(=O)NCC23CC4CC(CC(C4)C2)C3)C(=O)N2CCc3c([nH]c4ccccc34)[C@]12C (stereo not given in full)	1.3	0.4	-3.2	-21.1	13.2	.	.
Cc1ccnc(N2C(=O)c3cccc4c([N+](=O)[O-])ccc(c34)C2=O)c1	69.8	-6.5	27.5	-11.4	-0.7	.	.
COc1ccccc1C(=O)Nc1nc2cc3c(cc2s1)OCCO3	.	.	.	12.3	35.1	.	.
